Measurements: the supplement of paper PMC12669032
Values without a mark were called inactive.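 The calls were made as follows: active = AUC reduced over 20% with Padj below 0.05 in at least 2 of 3 replicates; inactive = otherwise.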

Tests used:
[1] = test system: Roseburia intestinalis; assay: growth AUC relative to DMSO control (median of replicates) (fraction); higher = more growth (less inhibition), active = hit call of the paper; conditions: 20 µM; 24 h
In short: (§1)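 Gut bacterial monocultures were grown anaerobically at 37 °C in mGAM, starting at OD600 0.05, with 20 µM compound (1% DMSO) in round-bottom 96-well plates under pierced gas-permeable seals. OD600 was read hourly for 24 h. Area under the growth curve (minimum OD set to 0) was normalised to the plate median of DMSO controls, or to row and column medians on the industrial chemical plate. The value is the median of three biological replicates grown on separate days.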

[2] = test system: Streptococcus salivarius; assay: as above; conditions: 20 µM; 24 h
In short: as §1

CC(C)C(O)(c1ccc(OC(F)(F)F)cc1)c1cncnc1 (stereo unspecified)
growth AUC [1]: 1.04
growth AUC [2]: 1.04

Cc1ccc(C)c(O)c1
growth AUC [1]: 0.996
growth AUC [2]: 1.09

COC1CCC2(CC1)NC(=O)C(c1cc(C)ccc1C)C2O (stereo unspecified)
growth AUC [1]: 0.974
growth AUC [2]: 1.04

COC(=O)COc1ccc(Cl)cc1C
growth AUC [1]: 0.975
growth AUC [2]: 1.01

CCCCCCC(C)OC(=O)C(C)Oc1ccc(Cl)cc1C (stereo unspecified)
growth AUC [1]: 0.986
growth AUC [2]: 0.973

CC1(C)C(C(=O)OC(C#N)c2cccc(Oc3ccccc3)c2)C1C(Br)C(Br)(Br)Br (stereo unspecified)
growth AUC [1]: 0.932
growth AUC [2]: 0.972

CCCN(CCOc1c(Cl)cc(Cl)cc1Cl)C(N)=O
growth AUC [1]: 0.939
growth AUC [2]: 0.972

Oc1cccc2ccccc12
growth AUC [1]: 0.952
growth AUC [2]: 0.986

Cc1ccc2c(c1)[C@H](Nc1nc(N)nc(C(C)F)n1)[C@@H](C)C2 (stereo partly specified)
growth AUC [1]: 0.948
growth AUC [2]: 1.01

CCC(C)c1cc([N+](=O)[O-])cc([N+](=O)[O-])c1OC(=O)OC(C)C (stereo unspecified)
growth AUC [1]: 0.692 (active)
growth AUC [2]: 0.901

FC(F)(F)C(=NOCC1OCCO1)c1ccc(Cl)cc1
growth AUC [1]: 1.17
growth AUC [2]: 1.02

CC(C)OC(=O)N[C@H](C(=O)N[C@H](C)c1nc2ccc(F)cc2s1)C(C)C
growth AUC [1]: 0.975
growth AUC [2]: 0.959

O.O=C(Nc1ccc([N+](=O)[O-])cc1Cl)c1cc(Cl)ccc1O
growth AUC [1]: 0.869
growth AUC [2]: 0.085 (active)
